RmlC RmlD mix – mixture blocks RmlC and RmlD coupled enzyme activity; inhibition, % at 5.5 µM; RmlC/RmlD coupled enzyme inhibition, 384-well mixture HTS; AID 1532; hit rate 0.39% among 110,000; in the data active means inhibition above about 30%, passing the limit was not always enough; inconclusive means no clear call, values can overlap the other calls
HIV RNase H inh-1 – blocks HIV-1 RNase H cleavage of RNA/DNA duplex. P04585. RT-RNase H RNA/DNA duplex cleavage, fluorescence. inhibition, % at 10 µM. hit rate 1.9% among 65,000; in the data active means inhibition above about 50%
HIV RNase H inh-2 – confirmation of HIV-1 reverse transcriptase RNase H inhibitors | AID 651 | hit rate 39% among 1,000 | inhibition, % at 10 µM | Recombinant RT RNase H, fluorescent RNA/DNA duplex cleavage | shares compounds with HIV RNase H inh-1; in the data active means inhibition above about 48%; inconclusive means no clear call, values can overlap the other calls
Numbers without * were called inactive; ? = inconclusive; . = no result shown. Many of the other results were omitted from the sample, so hits are more common in it than they were.

SMILES | RmlC RmlD mix | HIV RNase H inh-1 | HIV RNase H inh-2
COc1ccc(NC(=O)c2cc(C)on2)cc1OC | -9.1 | 0.9 | .
O=C(NCCCc1ccccc1)c1cnc2n(c1=O)CCS2 | 14.2 | 71.7* | 31.6
O=C(Nc1ccccc1)N1CCCC(c2nc(-c3ccc(F)cc3)no2)C1 (stereo not drawn) | 1.4 | . | .
C[C@H](NC(=O)c1nc[nH]c1C(=O)N[C@@H](Cc1ccccc1)C(=O)OC(C)(C)C)c1ccccc1 | -0.5 | . | .
C=CCn1c(-c2c[nH]c3ccccc23)n[nH]c1=S | 2.9 | 57.3* | 16.0
CCN(CC)S(=O)(=O)c1ccc(C(=O)NCc2nnc(SCC(=O)OC)n2C)cc1 | -7.2 | 1.4 | .
Cc1ccc(Nc2c(-c3ccc(C)o3)nc3cnccn23)cc1 | 12.4 | . | .
N#Cc1c(N)n(CCOC(=O)c2cccc(Br)c2)c2nc3ccccc3nc12 | 7.4 | -9.9 | .
COc1ccc(-c2cc(C(=O)Nc3c(C)nn(Cc4ccc(Cl)cc4)c3C)no2)cc1 | -9.7 | 62.0* | -5.6
COc1cccc(-c2nn3c(-c4cc(C)[nH]n4)nnc3s2)c1 | 3.3 | -12.9 | .
CC1=C(C(=O)OC2CCCCCCC2)C(c2ccc(O)cc2)NC(=O)N1 (stereo not drawn) | -12.1 | -41.6 | .
COc1ccc(-c2ccc(C#N)c(SCC(=O)Nc3sc4c(c3C#N)CCC4)n2)cc1 | -4.2 | . | .
COc1ccc(N2CCN(Cc3cc(=O)oc4ccc(C)cc34)CC2)cc1 | -8.6 | . | .
NC1=NC[C@@H](Cc2ccc(O)cc2)N1CCCCC1CCCCC1 | 6.2 | . | .
c1ccc(-c2nn3c(-c4ccncc4)nnc3s2)nc1 | . | 64.1* | 47.0
N#CC1=C2SCC(O)(c3ccccc3)N2C(=O)CC1c1ccccc1F (stereo not drawn) | 8.8 | . | .
O=C(CSc1nc2ccccc2c2nc3ccccc3n12)NCc1ccco1 | 1.9 | 84.0* | 63.8*
COc1ccc2cc3cc(C(=O)NCc4ccco4)oc3nc2c1 | 136.1 | . | .
Cc1ccc(-c2nc3cnccn3c2Nc2ccccc2)o1 | -62.8 | 88.1* | 25.4
c1ccc2c(N3CCNCC3)cccc2c1 | 7.0 | . | .
CCOC(=O)CSc1nc2ccccc2c(=O)n1CC1CCC(C(=O)NCc2ccco2)CC1 (stereo not drawn) | -0.2 | 39.8 | .
CCN(CC)C1=CC(=O)OC12CCCCC2 | 3.2 | 54.7* | 65.0*
CCOc1cccc2cc(-c3csc(NC(=O)CCC(=O)N4CCN(C)CC4)n3)c(=O)oc12 | . | -1.7 | .
CC(C)Cc1cc(C(=O)N2CCN(C(c3ccccc3)c3ccccc3)CC2)no1 | 4.6 | . | .
COc1ccc(OC)c(NC(=O)c2cc(-c3ccc(C)cc3O)n[nH]2)c1 | 2.3 | 76.2* | 12.6
SMILES | RmlC RmlD mix | HIV RNase H inh-1 | HIV RNase H inh-2
COc1ccc2ccc(=O)oc2c1 | -6.7 | . | .
CCC1CCCCN1S(=O)(=O)c1ccc(S(=O)(=O)N2CCN(S(=O)(=O)CC)CC2)cc1 (stereo not drawn) | -87.9 | 51.2* | 56.7*
Cc1cc(O)ccc1Nc1nc(-c2sc(N)nc2C)cs1 | 6.4 | 73.2* | 49.1
COC(=O)c1ccc(NC(=O)CSc2nnc(COc3ccc4c(c3)CCCC4)o2)cc1 | -11.9 | 74.9* | 30.0
COc1ccccc1Oc1c(C)oc2c(CN3CCN(C)CC3)c(O)ccc2c1=O | . | -8.4 | .
COC(=O)C1=C(O)/C(=C\c2ccc(CNC(=O)C(=O)Nc3ccc(C)cc3)o2)N=C1C | 21.4 | . | .
CCOC(=O)Cn1nnc(-c2ccccc2)n1 | 8.3 | . | .
O=S(=O)(Nc1ccccc1)c1ccc(F)cc1 | -8.0 | . | .
Cn1c(=O)n(C)c2cc(/C=N/n3cnnc3)ccc21 | 14.4 | 58.6* | 0.0
O=c1c2ccccc2sn1-c1cc(S(=O)(=O)N2CCOCC2)ccc1N1CCOCC1 | 9.1 | 95.1* | 60.9*
COc1ccc(NC(=O)c2cc3n(n2)C(C(F)(F)F)CC(c2ccco2)N3)cc1 (stereo not drawn) | -2.7 | 6.1 | .
Nc1nnc(CSCc2ccc(F)cc2)s1 | 10.9 | 73.8* | 61.5*
OCCn1nc2c3ccccc3nc-2n(-c2ccccc2)c1=S | -4.5 | 89.0* | 14.3
Cc1noc(C)c1CSc1nnc(-c2ccccc2)n1N | -7.6 | . | .
COc1ccc2nc(N3CCCC(C(=O)NCCCN4CCN(C)CC4)C3)sc2c1 (stereo not drawn) | -3.6 | -7.1 | .
CC1CN(C(=O)c2cc3c(s2)CCC3)CC(C)O1 (stereo not drawn) | -11.6 | -8.6 | .
Cc1ccc(-c2nnn(CC(=O)Nc3ccc4nn(-c5ccccc5)nc4c3)n2)o1 | . | 76.2* | ?
COc1ccc(NC(=O)C2CCN(S(=O)(=O)c3cccnc3)CC2)cc1Cl | . | -1.4 | .
COc1nc(Nc2cccc(C)c2)nc(N2CCCCC2)n1 | . | -15.7 | .
Cn1c(/C=N/NC(=O)c2ccccc2)nc2ccccc21 | -7.0 | . | .
CCOC(=O)C1=C(CN2CCOCC2)NC(=O)NC1c1cc(C)ccc1C (stereo not drawn) | 5.5 | 5.1 | .
CCN(CC)S(=O)(=O)c1ccc(/C(O)=C(\C#N)c2nc3ccccc3n2C)cc1 | -9.9 | -1.1 | .
O=C(Oc1ccc(-c2cnc3ccccc3n2)cc1)c1ccco1 | -15.4 | 72.6* | ?
N/C(Cc1cccs1)=N\OC(=O)COc1ccc(Br)cc1Cl | -10.1 | . | .
COc1ccc(CNC(=O)c2c(O)c3cccc4c3n(c2=O)CCC4)cc1 | 11.2 | -13.7 | .
SMILES | RmlC RmlD mix | HIV RNase H inh-1 | HIV RNase H inh-2
Cc1ccccc1N1C(=O)C(Cl)=C(N2CCCCCC2)C1=O | -0.7 | 8.6 | .
COc1ccc(C2=NCC(CSc3nnc(-c4ccc5c(c4)OCO5)o3)S2)cc1 (stereo not drawn) | -10.0 | -22.6 | .
CCn1c(=O)cc(SCC(=O)NCCCN2CCN(c3ccc(F)cc3)CC2)c2ccccc21 | 3.7 | 66.2* | 37.8
O=C(CN(C(=O)CCC(=O)Nc1ccccn1)c1ccc2c(c1)OCCO2)NCCc1ccccc1 | 1.7 | -7.0 | .
COc1cccc(-c2nc(-c3ccc(NC(=O)c4cccnc4)cc3)no2)c1 | 7.3 | -1.2 | .
Fc1ccc(CSc2nc3ncccc3[nH]2)cc1 | -10.6 | 61.5* | 13.3
COc1ccc(OC)c(CCNC(=O)Cn2sc3nc(C)cc(C)c3c2=O)c1 | 6.7 | 97.3* | 56.6*
CCn1c2ccccc2c2nc3cc(S(=O)(=O)N4CCOCC4)ccc3nc21 | . | 98.3* | 52.1*
CC(C)C1C(C#N)=C(N)SC(N)=C1C#N | 130.9 | -7.6 | .
CCCOc1ccc(C(=O)Nn2c(C)nc3ccccc3c2=O)cc1 | 11.5 | 72.1* | -5.1
Cc1cc(C)c2nc3s/c(=C/c4ccccc4)c(=O)n3c2c1 | -3.9 | . | .
CCOc1ccc(N2CC(=O)N(c3ccc(OCC)cc3)CC2=O)cc1 | -15.4 | . | .
O=C(Nc1cccc2cccc(NC(=O)c3ccco3)c12)c1ccco1 | 9.8 | 46.9 | .
Cc1ccc(N2CCn3c2nc2c3c(=O)n(CCc3ccccc3)c(=O)n2C)cc1 | . | 63.9* | 46.4
CCOC(=O)c1sc(NC(=O)CSc2n[nH]c(-c3ccccc3)n2)c(C#N)c1C | . | 83.2* | 61.8*
Cc1cc(C)c2cc(C#N)c(SCC(=O)NCc3ccco3)nc2c1 | . | 72.0* | 35.2
Cc1cc(NC(=O)c2cc(C)on2)n(-c2ccccc2)n1 | . | 74.9* | 50.2
O=C(Nc1ccc2oc(-c3ccccc3Cl)nc2c1)c1ncn[nH]1 | -9.3 | -11.2 | .
CCOc1ccc(C(=O)OCC(=O)Nc2cc(C)on2)cc1OCC | -117.0 | . | .
C=CCn1c(SCC(N)=O)nnc1-c1ccccc1O | -69.6 | -0.8 | .
O=C1CC(c2ccccc2)CN1C(=O)c1ccccc1 (stereo not drawn) | 6.2 | -2.3 | .

Screens deposited in PubChem by several laboratories.
